A selection: hits, their analogues and other compounds. The true share with any hit is near 11%.
Sm TGR block: blocks Schistosoma mansoni thioredoxin glutathione reductase; Q962Y6; purified TGR, DTNB reduction, TNB absorbance 405 nm; Potency, µM (highest dose often 114 µM), most hits filed as inhibitors; actives 3% (n = 360,000); note: nearly all actives have a fitted effect of over 60% in size
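First, TGR (20 nM dispensed) and NADPH were mixed with compound. Second, a 15 min room-temperature incubation followed. Third, further NADPH and then DTNB were added to start the reaction. Finally, TNB absorbance was monitored kinetically.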
NS1 function inh: inhibitors of influenza NS1 protein function. Potency, µM (series often up to 46.1 µM). actives 0.4% (n = 270,000); calls by dose curve; note: actives are rising curves; nearly all actives have a fitted effect of over 50% in size
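Recovery from NS1-induced slow growth read by OD600 in budding yeast switched to galactose assay medium (pH 6.0, -URA) at 1:100 dilution. Compound 23 nl per well; the matching strain lacking NS1 serves as control.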
Pf growth 48h: inhibits P. falciparum growth in the first generation, 48 h; P. falciparum luciferase growth in erythrocytes, 48 h; Potency, µM (highest dose often 28.7 µM), actives largely listed as inhibitors; actives 5.9% (n = 310,000); AID 504832
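Read-out is firefly luciferase luminescence from an integrated reporter in P. falciparum, so falling signal marks reduced parasite growth. Infected erythrocytes were at 2% hematocrit and 0.1% parasitemia (final) in Albumax-supplemented RPMI 1640.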
Pf growth 96h: P. falciparum growth inhibition at 96 hours. Potency, µM (series often up to 28.7 µM), hits mostly inhibitors. actives 6.9% (n = 320,000). P. falciparum luciferase reporter growth, 96 h
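Infected RBCs, 2% Hct / 0.05% parasitemia final; luciferase-reporter P. falciparum; cpd 96 h, 37 C, 5% CO2; luciferase detection reagent; luminescence.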
AMA1 RON2 block: disrupts binding of P. falciparum AMA1 to RON2; AlphaScreen AMA1-biotinylated RON2 peptide binding; Potency, µM (top dose mostly 58.2 µM), hits mostly inhibitors; actives 0.2% (n = 360,000); AID 720542; note: nearly all actives have a fitted effect of over 45% in size
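AMA1 (3D7) with his tag at 25 nM final met compounds first, then biotinylated RON2 peptide at 25 nM; detection used donor plus acceptor beads, 10 µg/mL apiece, read by AlphaScreen after 30 min at room temperature.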
Flu NS1 inh: validation of influenza NS1 protein function inhibitors | shares compounds with NS1 function inh | influenza NS1 function cell assay, 15-point titration | activity change, negative = inhibition, % at 32.9 µM | 1,400 tested, under 10 active; calls by dose curve
Of the large screens only hits and unclear results are named; the others gave an inactive call (follow-up assays come after a bar, where shown). Unless noted, calls come from the whole dose curve; as a rule, active = well fitted curve in the direction sought with a large enough effect; inconclusive = small, poorly fitted or top-dose-only effect, or another doubt; inactive = no such curve, though single readings can be large; an effect the other way counts as inactive or inconclusive.

O=C(NCCCN1CCN(c2ccccc2F)CC1)C1COc2ccccc2C1 (stereo not given)	none (no result: NS1 function inh, Pf growth 48h, Pf growth 96h, AMA1 RON2 block)
Cc1ccc(S(=O)(=O)Nc2nc3n(n2)C(c2ccc(F)cc2)C=C(c2ccccc2)N3)cc1 (stereo not given)	none (no result: NS1 function inh, Pf growth 48h, Pf growth 96h, AMA1 RON2 block)
CCc1nc2n(n1)C(O)c1cc([N+](=O)[O-])ccc1S2 (stereo not given)	none
CC(C)(C)OC(=O)[C@H](Cc1ccccc1)NC(=O)c1nc[nH]c1C(=O)NCC(=O)OCc1ccccc1	NS1 function inh 11µM | Flu NS1 inh inactive
Cc1cccc(C)c1NC(=O)C(CCc1ccccc1)N1CCN(C)CC1 (stereo not given)	none (no result: Sm TGR block, NS1 function inh, Pf growth 48h, Pf growth 96h)
C[C@H](NC(=O)c1nc[nH]c1C(=O)N[C@@H](CCCCNC(=O)OC(C)(C)C)C(=O)OC(C)(C)C)C(=O)OCc1ccccc1	NS1 function inh 10µM, Pf growth 48h inconclusive | Flu NS1 inh inactive
C=CCN1CC(c2nc3ccccc3n2CCOc2ccccc2)CC1=O (stereo not given)	NS1 function inh inconclusive, Pf growth 48h 12µM | Flu NS1 inh inactive
CCn1cc(C(=O)O)c(=O)c2cnc(N3CCN(C(=S)NC(=O)c4ccc(Cl)cc4)CC3)nc21	none
O=C(c1ccc(Cl)cc1Cl)N1CCOCC1	none (no result: Sm TGR block, NS1 function inh, Pf growth 48h, Pf growth 96h)
CCOC(=O)C1CCCN(C(=O)Cn2sc3nc(C)cc(C)c3c2=O)C1 (stereo not given)	Sm TGR block inconclusive, NS1 function inh 5.01µM (no result: Pf growth 48h) | Flu NS1 inh inconclusive
O=C(CN1CCN(S(=O)(=O)c2ccc(Cl)c(C(F)(F)F)c2)CC1)NC(=O)NC1CCCCC1	none (no result: Sm TGR block, NS1 function inh, Pf growth 48h, Pf growth 96h)
Cc1cccc(NC(=S)N/N=C2/CCCCc3ccccc32)c1	NS1 function inh inconclusive, Pf growth 48h inconclusive, Pf growth 96h inconclusive
COC(=O)C(O)(c1c(C)[nH]n(-c2ccccc2)c1=O)C(F)(F)F (stereo not given)	NS1 function inh 8.9µM, Pf growth 96h inconclusive | Flu NS1 inh inconclusive
CC(C)OC(=O)c1cc2c(ccn2C)n1CC(=O)N(Cc1ccccc1)c1ccccc1	NS1 function inh 11µM, Pf growth 48h inconclusive, Pf growth 96h inconclusive, AMA1 RON2 block inconclusive | Flu NS1 inh inactive
COc1ccc(C(=O)N/C(=C/c2cccc3ccccc23)C(=O)NCCc2c[nH]c3ccccc23)cc1OC	NS1 function inh 11µM, Pf growth 48h inconclusive, Pf growth 96h inconclusive | Flu NS1 inh inconclusive
CCN(CC(=O)NCc1ccc(Cl)cc1)C(=O)CSCC(=O)Nc1ccc(OC)cc1	Pf growth 48h inconclusive (no result: NS1 function inh)
Cc1nc2ccccc2c(=O)n1/N=C/c1ccco1	Pf growth 96h inconclusive (no result: NS1 function inh)
Cc1ccc(S(=O)(=O)c2c(C(=O)c3ccccc3)cnc3cc4c(cc23)OCCO4)cc1	NS1 function inh 15.8µM, Pf growth 48h inconclusive, Pf growth 96h inconclusive | Flu NS1 inh inactive
COc1cc(/C=C2/C(=O)NC(=O)N(c3ccccc3)C2=O)ccc1O	Sm TGR block inconclusive, NS1 function inh inconclusive, Pf growth 96h inconclusive | Flu NS1 inh inactive
COC(=O)c1n[nH]c2ccccc12	none (no result: Pf growth 96h)
N#CCCSc1ccccc1NC(=O)c1cc(=O)c2ccccc2o1	Pf growth 96h inconclusive
CCOc1ccccc1N1CC(C(=O)Nc2ccccc2N2CCOCC2)CC1=O (stereo not given)	Pf growth 48h inconclusive, Pf growth 96h inconclusive
Cc1c(NC(=O)C(C)OC(=O)c2cc(-c3cccc4ccccc34)nc3ccccc23)c(=O)n(-c2ccccc2)n1C (stereo not given)	NS1 function inh 11.2µM | Flu NS1 inh inactive
CCC1(C)Cc2c(C#N)c(N)sc(=S)c2CO1 (stereo not given)	Sm TGR block inconclusive, NS1 function inh inconclusive, Pf growth 48h inconclusive
Cc1ccc(C(c2nnnn2C2CCCC2)N2CCN(c3nc4ccccc4s3)CC2)cc1 (stereo not given)	none (no result: Sm TGR block, NS1 function inh, Pf growth 48h, Pf growth 96h)
Cc1ccc2c(c1)NCC(C(=O)NC1CCCCC1)O2 (stereo not given)	NS1 function inh 7.9µM | Flu NS1 inh inactive
CCn1c2ccccc2c2cc(N=C3SC(CC(=O)Nc4ccccc4OC)C(=O)N3C)ccc21 (stereo not given)	NS1 function inh 4µM, Pf growth 48h inconclusive, Pf growth 96h inconclusive | Flu NS1 inh inactive
CCS(=O)(=O)N1CC(=O)N(c2ccccc2C)C(C)(C(=O)NC2CCCCC2)C1 (stereo not given)	none (no result: NS1 function inh, Pf growth 48h, Pf growth 96h, AMA1 RON2 block)
CCOC(=O)Cn1c(=N)n(CCOc2ccc(OC)cc2)c2ccccc21	none (no result: Pf growth 96h)
CC(=O)Nc1ccc(-c2csc(NC(=O)C3CCN(S(=O)(=O)c4cccs4)CC3)n2)cc1	NS1 function inh 12.6µM, Pf growth 48h 2.08µM, Pf growth 96h inconclusive, AMA1 RON2 block inconclusive | Flu NS1 inh inactive
COc1ccc(N=C2SC(CC(=O)Nc3ccccc3OC)C(=O)N2Cc2ccco2)cc1 (stereo not given)	Sm TGR block 50µM, NS1 function inh 10µM, Pf growth 96h inconclusive | Flu NS1 inh inactive
O=C(O)CSc1ncnc2c1oc1ccccc12	none
CCOC(=O)/C=C1\NC(C)(C)Cc2cc(OC)c(O)cc21	NS1 function inh inconclusive, Pf growth 48h inconclusive | Flu NS1 inh inactive
C#CCn1c(=NC(=O)c2ccc(S(=O)(=O)N3CCCc4ccccc43)cc2)sc2cc(S(N)(=O)=O)ccc21	NS1 function inh 11µM, Pf growth 48h 9.3µM, Pf growth 96h 2.9µM | Flu NS1 inh inactive
O=[N+]([O-])c1ccccc1NCc1c(O)ccc2ccccc12	Sm TGR block 1.78µM, NS1 function inh 8.91µM, Pf growth 48h inconclusive, Pf growth 96h inconclusive | Flu NS1 inh inactive
COc1ccc(-n2nc3c(c2NC(=O)c2ccc(S(=O)(=O)N4CCOCC4)cc2)CS(=O)C3)cc1 (stereo not given)	Pf growth 96h inconclusive (no result: NS1 function inh)
COc1ccc(-c2nn(-c3ccccc3)cc2/C=N/NC(=O)c2cccc(S(=O)(=O)Nc3ccccc3OC)c2)cc1	NS1 function inh 10µM, Pf growth 48h 3.3µM, Pf growth 96h 2.3µM | Flu NS1 inh inactive
Cc1c(C)c2ccc(OC(C)C(=O)N[C@@H](Cc3c[nH]c4ccccc34)C(=O)O)c(C)c2oc1=O (stereo not given in full)	NS1 function inh 10µM, Pf growth 48h inconclusive | Flu NS1 inh inactive
Brc1ccc(C2Nc3cccc4cccc(c34)N2)o1	Sm TGR block inconclusive, NS1 function inh inconclusive | Flu NS1 inh inactive
O=C(NC(Cc1c[nH]c2ccccc12)C(=O)O)/C(=C\c1ccc2c(c1)OCO2)NC(=O)c1ccccc1 (stereo not given)	none
CCCCC(=O)N(C)c1c(C)nc2ccc(C(=O)N3CCCCC3)cn12	none (no result: Sm TGR block, NS1 function inh, Pf growth 48h, Pf growth 96h)
Cc1c(C(=O)N2CCC3(CC2)OCCO3)oc2ccccc12	none
COc1cc(/C=C/C(=O)Nc2cc(S(=O)(=O)N3CCOCC3)ccc2N2CCCC2)cc(OC)c1OC	Pf growth 48h inconclusive (no result: NS1 function inh)
Cc1nc(Nc2nc(CSc3nc4ccccc4[nH]3)cc(=O)[nH]2)nc2ccccc12	NS1 function inh 14.1µM, Pf growth 48h inconclusive, Pf growth 96h 9.28µM | Flu NS1 inh inactive
